# Only a selection was taken, and the strongest signals are over-represented in it overall.
# B1: Epa1-NP-mutant-D229G (Candida glabrata), Q6VBJ0 (protein)
# chain: MILNPALFLNKCVCIYTTLILLLLTNGGYATSSNDISLASKDPTTFPLGCSPDITTPKKGLSMELYSYDFRKKGSYPCWDAAYLDPNYPRTGYKSHRLLAKVDGVTGNINFYYHATKGCTPQLGHLPASYNYPKPLTMTNFTMLLYGYFRPKVTGFHTFTISADDLLFVNFGAGNAFDCCRRDSSADHFGNYQAYAIWGSKTAKDELTVHLDAGVYYPIRLFYNNREYGGALSFTFKTESNENTVSDFSEYFFSLDDTEEGCPGLISYDSSCASVKTSKIIGIDYHTETPNENLVPITKTIYHLGIPCTGTTTTPLCGSGFYDPLANKCVTINTSSTSSVTKTTSHTTSKEVSFHSSISSQKTLIPKSIPSPYGPIKSQSIPTEMETSSEISSSEYAFSDVISTPSHSPYTKKHSSLNSSSYTSTVIHSLTSYSISQGIFSTSLSEQNITSKSSTDKFSTATSMSNNITQSSIIISQFSTNNENYTTTSMHTSSDKISTETLNNSISTTTSILFSNSSTILKNNTTIISSDKDTHYHPVNPTIVCSTNKTEIICASITQPSISNSNNHWSSSVLKFNSTTVRSTLPSSAGSNETSINVPFSSSTESNTSTSSTSTSNSKMVRSTLPSSAGSNETSISVPFSSSTESNTSTSSTSTSNSKMVRSTLPSSAGSNETSINVPFSSSTESNTSTSSTSTSNSKTVRSTPFSSAGIIMTSLSQRNNKSASSYASSNSKCYNTADSCRKVHSTPSYLLTSSYTSEGVDYDCSLVSTKLKINDTNCVNNKHTTKSCLKTSVTTTIPTLEIKTARKSSSNTIGLHSYPTSSPNKSISSAPIIGYISSFKTIKTASPSYQTSDLTTITTITSLNNPGSTAVENTHESNDKSRKTSSNDISSKHSVIKETKDAVESSNKSHQTNTLKCSSIIIASSSHNSYESLGGTTLTLTLSKVYSPQNNDTLPFLEISEVNPSRTVLPESSKMMQYLTSTEERNKTARNTIATNIVSISTFHFEGEGNAIRMGYTQLLLMLIGIIVMNIGT
# Tests used:
# Assay in all cases: glycan array binding signal (z-score within array); higher = stronger binding
# Conditions in all cases: glycan notation: IUPAC condensed, linker removed; mutation: D229G
# [1] = biological target: Gal(b1-4)GlcNAc(b1-3)Gal(b1-4)GlcNAc(b1-3)[Gal(b1-4)GlcNAc(b1-3)Gal(b1-4)GlcNAc(b1-6)]GalNAc
# Outline: (§1)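 Glycan array data were curated from 3228 arrays in the Consortium for Functional Glycomics database and kept only where the protein sequence was available. Glycan names were converted to IUPAC-condensed notation, and columns mapping to the same glycan were averaged. The binding signal is a within-array Z-score, averaged across arrays of the same protein sequence at different concentrations or buffers and across linkers. Negative Z-scores can be read as non-binding.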
# [2] = biological target: Gal(b1-4)GlcNAc(b1-3)Gal(b1-4)[Fuc(a1-3)]GlcNAc(b1-3)Gal(b1-4)[Fuc(a1-3)]GlcNAc
# Outline: as §1
# [3] = biological target: Gal(b1-4)GlcNAc(b1-3)[Gal(b1-4)GlcNAc(b1-6)]Gal(b1-4)GlcNAc
# Outline: as §1
# Gal3S(b1-3)GalNAc = biological target: Gal3S(b1-3)GalNAc
# Outline: as §1
# [4] = biological target: Gal3S(b1-4)[Fuc(a1-3)]Glc6S
# Outline: as §1
# Gal3S6S(b1-4)GlcNAc = biological target: Gal3S6S(b1-4)GlcNAc
# Outline: as §1
# Gal4S6S(b1-4)GlcNAc = biological target: Gal4S6S(b1-4)GlcNAc
# Outline: as §1
# Gal6S(b1-4)GlcNAc6S = biological target: Gal6S(b1-4)GlcNAc6S
# Outline: as §1
# GalNAc(a1-3)GalNAc = biological target: GalNAc(a1-3)GalNAc
# Outline: as §1
# GalNAc(b1-4)Gal(b1-4)Glc = biological target: GalNAc(b1-4)Gal(b1-4)Glc
# Outline: as §1
# [5] = biological target: GalNAc(b1-4)GlcNAc(b1-2)Man(a1-3)[GalNAc(b1-4)GlcNAc(b1-2)Man(a1-6)]Man(b1-4)GlcNAc(b1-4)GlcNAc
# Outline: as §1
# GalNAc(b1-6)GalNAc = biological target: GalNAc(b1-6)GalNAc
# Outline: as §1
# [6] = biological target: GlcNAc(a1-3)Gal(b1-4)GlcNAc
# Outline: as §1
# [7] = biological target: GlcNAc(a1-4)Gal(b1-4)GlcNAc(b1-3)Gal(b1-4)GlcNAc
# Outline: as §1
# [8] = biological target: GlcNAc(a1-4)Gal(b1-4)GlcNAc(b1-3)Gal(b1-4)GlcNAc(b1-3)Gal(b1-4)GlcNAc
# Outline: as §1
# [9] = biological target: GlcNAc(b1-3)Gal(b1-4)GlcNAc(b1-3)Gal(b1-4)GlcNAc(b1-3)Gal(b1-4)GlcNAc(b1-3)Gal(b1-4)GlcNAc(b1-2)Man(a1-3)[GlcNAc(b1-3)Gal(b1-4)GlcNAc(b1-3)Gal(b1-4)GlcNAc(b1-3)Gal(b1-4)GlcNAc(b1-3)Gal(b1-4)GlcNAc(b1-2)Man(a1-6)]Man(b1-4)GlcNAc(b1-4)[Fuc(a1-6)]GlcNAc
# Outline: as §1
# [10] = biological target: GlcNAc(b1-3)Gal(b1-4)GlcNAc(b1-3)Gal(b1-4)GlcNAc(b1-3)Gal(b1-4)GlcNAc(b1-3)Gal(b1-4)GlcNAc(b1-2)[GlcNAc(b1-3)Gal(b1-4)GlcNAc(b1-3)Gal(b1-4)GlcNAc(b1-3)Gal(b1-4)GlcNAc(b1-3)Gal(b1-4)GlcNAc(b1-6)]Man(a1-6)[GlcNAc(b1-3)Gal(b1-4)GlcNAc(b1-3)Gal(b1-4)GlcNAc(b1-3)Gal(b1-4)GlcNAc(b1-3)Gal(b1-4)GlcNAc(b1-2)Man(a1-3)]Man(b1-4)GlcNAc(b1-4)[Fuc(a1-6)]GlcNAc
# Outline: as §1
# GlcNAc(b1-3)Man = biological target: GlcNAc(b1-3)Man
# Outline: as §1
# [11] = biological target: GlcNAc(b1-4)GlcNAc(b1-4)GlcNAc
# Outline: as §1
# [12] = biological target: Man(a1-3)[Man(a1-6)]Man(a1-6)[Man(a1-2)Man(a1-3)]Man(b1-4)GlcNAc(b1-4)GlcNAc
# Outline: as §1
# [13] = biological target: Man(a1-3)[Man(a1-6)]Man(b1-4)GlcNAc(b1-4)[Fuc(a1-6)]GlcNAc
# Outline: as §1
# [14] = biological target: Neu5Ac(a2-3)Gal(b1-3)GlcNAc6S
# Outline: as §1
# [15] = biological target: Neu5Ac(a2-3)Gal(b1-3)]Neu5Ac(a2-3)Gal(b1-4)]GlcNAc
# Outline: as §1
# [16] = biological target: Neu5Ac(a2-3)Gal(b1-4)GlcNAc(b1-6)[Gal(b1-3)]GalNAc
# Outline: as §1
# Neu5Ac(a2-6)Gal = biological target: Neu5Ac(a2-6)Gal
# Outline: as §1
# [17] = biological target: Neu5Ac(a2-6)Gal(b1-4)GlcNAc(b1-2)Man
# Outline: as §1
# [18] = biological target: Neu5Ac(a2-6)Gal(b1-4)GlcNAc(b1-3)Gal(b1-4)GlcNAc(b1-3)[Neu5Ac(a2-6)Gal(b1-4)GlcNAc(b1-3)Gal(b1-4)GlcNAc(b1-6)]GalNAc
# Outline: as §1
# [19] = biological target: Neu5Ac(a2-6)Gal(b1-4)GlcNAc(b1-3)Gal(b1-4)[Fuc(a1-3)]GlcNAc(b1-3)Gal(b1-4)[Fuc(a1-3)]GlcNAc
# Outline: as §1
# [20] = biological target: Neu5Ac(a2-6)GalNAc(b1-4)GlcNAc6S
# Outline: as §1
# [21] = biological target: Neu5Ac(a2-8)Neu5Ac(a2-3)Gal(b1-3)GalNAc(b1-4)[Neu5Ac(a2-3)]Gal(b1-4)Glc
# Outline: as §1
binder,measurement,setting,value
B1,glycan array binding signal (z-score),[1],2.55
same,glycan array binding signal (z-score),[2],-0.579
same,glycan array binding signal (z-score),[3],0.003
same,glycan array binding signal (z-score),Gal3S(b1-3)GalNAc,-0.232
same,glycan array binding signal (z-score),[4],1.6
same,glycan array binding signal (z-score),Gal3S6S(b1-4)GlcNAc,2.68
same,glycan array binding signal (z-score),Gal4S6S(b1-4)GlcNAc,1.06
same,glycan array binding signal (z-score),Gal6S(b1-4)GlcNAc6S,10.9
same,glycan array binding signal (z-score),GalNAc(a1-3)GalNAc,0.722
same,glycan array binding signal (z-score),GalNAc(b1-4)Gal(b1-4)Glc,0.754
same,glycan array binding signal (z-score),[5],1.11
same,glycan array binding signal (z-score),GalNAc(b1-6)GalNAc,0.649
same,glycan array binding signal (z-score),[6],-0.409
same,glycan array binding signal (z-score),[7],0.024
same,glycan array binding signal (z-score),[8],-0.64
same,glycan array binding signal (z-score),[9],0.489
same,glycan array binding signal (z-score),[10],0.337
same,glycan array binding signal (z-score),GlcNAc(b1-3)Man,-0.859
same,glycan array binding signal (z-score),[11],0.36
same,glycan array binding signal (z-score),[12],0.04
same,glycan array binding signal (z-score),[13],-0.736
same,glycan array binding signal (z-score),[14],-0.064
same,glycan array binding signal (z-score),[15],0.197
same,glycan array binding signal (z-score),[16],0.933
same,glycan array binding signal (z-score),Neu5Ac(a2-6)Gal,0.425
same,glycan array binding signal (z-score),[17],0.054
same,glycan array binding signal (z-score),[18],3.67
same,glycan array binding signal (z-score),[19],1.65
same,glycan array binding signal (z-score),[20],0.733
same,glycan array binding signal (z-score),[21],-0.032

# Reference: the supplement of paper PMC8728848
